The list is not random: actives were taken first. Their share in the collection is about 2.7%.
ANO1 block: mouse TMEM16A channel inhibition, primary screen; HEK293 TMEM16A/YFP iodide influx fluorescence, ionomycin; normalized B-score (activity score, 25-100; higher = stronger inhibition) at 10 µM; 310,000 compounds, 1.2% hits; AID 588511;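 active = ratio plate-corrected score three or more library SD toward inhibition, starting fluorescence score within five deviations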;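 also: score derived from kinetic fluorescence span divided by baseline fluorescence per well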
PP1 inh: blocks human PP1-alpha phosphatase, a PP5 counter-screen | purified PP1alpha, OMFP fluorescence | inhibition, % at 6.7 µM | AID 2235 | P62136 | 320,000 compounds, 0.9% hits;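 active = inhibition above the mean inhibition of all tested compounds plus 3 SD, computed separately for each screening campaign, cut at about 15% in these data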
DNA FID counter: fluorescent intercalator displacement, NS3 helicase counter-screen; 290,000 compounds, 0.17% hits; inhibition, % at 7.9 µM; DNA fluorescent intercalator displacement, fluorescence; in the data active = inhibition above about 37%;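 also: 0% = vehicle and 100% = reference compound; higher means more ethidium bromide displaced from hairpin DNA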
PREPL inh: human PREPL enzyme inhibition; AID 2751; recombinant PREPL, fluorescence polarization activity-based probe; Q4J6C6; inhibition, % at 5.96 µM; 320,000 compounds, 0.68% hits; in the data active = inhibition above about 43%;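 also: 0% = enzyme with DMSO and 100% = wells lacking enzyme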
Target sequence (Q4J6C6 whole entry, looked up): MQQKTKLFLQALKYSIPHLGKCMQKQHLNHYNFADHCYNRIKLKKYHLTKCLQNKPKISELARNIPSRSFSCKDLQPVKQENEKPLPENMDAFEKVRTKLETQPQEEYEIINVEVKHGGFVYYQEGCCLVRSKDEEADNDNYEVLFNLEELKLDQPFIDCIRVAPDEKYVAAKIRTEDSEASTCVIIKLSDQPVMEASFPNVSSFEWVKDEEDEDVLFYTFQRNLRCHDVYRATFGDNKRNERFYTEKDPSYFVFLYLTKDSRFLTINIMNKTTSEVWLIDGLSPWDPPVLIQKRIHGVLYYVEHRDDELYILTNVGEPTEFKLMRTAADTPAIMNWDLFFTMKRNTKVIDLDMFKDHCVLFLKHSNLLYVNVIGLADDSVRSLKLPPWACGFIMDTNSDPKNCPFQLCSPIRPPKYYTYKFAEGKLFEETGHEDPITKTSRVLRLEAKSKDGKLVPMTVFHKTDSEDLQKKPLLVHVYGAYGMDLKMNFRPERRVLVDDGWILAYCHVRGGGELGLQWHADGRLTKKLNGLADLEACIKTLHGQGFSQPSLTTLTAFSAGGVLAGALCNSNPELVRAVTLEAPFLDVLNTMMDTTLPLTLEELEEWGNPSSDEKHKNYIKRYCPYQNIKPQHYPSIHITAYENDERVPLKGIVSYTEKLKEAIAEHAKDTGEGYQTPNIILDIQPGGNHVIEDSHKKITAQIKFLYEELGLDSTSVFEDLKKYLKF
TMEM16A act: activates or potentiates the mouse TMEM16A chloride channel; Q8BHY3; HEK293 TMEM16A/YFP-H148Q/I152L, iodide quench fluorescence; hits give low values; B-score at 10 µM; 340,000 compounds, 0.3% hits; AID 623877;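 active = fluorescence-ratio B-score plate-corrected deviation score at least 3 library SD below zero, with starting fluorescence score within 5 deviations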;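 also: channel opened by trigger with iodide after compound preincubation; score built on the fluorescence ratio of max minus min over baseline; more negative score means more quench and so TMEM16A activation or potentiation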
PP5 primary: blocks human protein phosphatase 5 activity; P53041; purified PP5c, OMFP substrate fluorescence; inhibition, % at 6.7 µM; 320,000 compounds, 0.18% hits; AID 1987;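 active = inhibition above the campaign's mean inhibition across all tested compounds plus 3 SD, cut at about 9.5% in these data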;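 also: 0% = DMSO only and 100% = 100 µM cantharidin control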
* = called active by the depositor; i = inactive; . = no result shown.

SMILES	ANO1 block	PP1 inh	DNA FID counter	PREPL inh	TMEM16A act	PP5 primary
Cn1c(=O)c(C(=O)COC(=O)c2cc(-c3ccco3)nc3ccccc23)c(N)n(Cc2ccccc2)c1=O	i	19*	-27	-24	.	1
CCOc1ccc(NCc2cccn2-c2nnc(N3CCC(C(=O)NCCCN4CC(C)CC(C)C4)CC3)s2)cc1 (stereo unspecified)	i	2	38*	31	i	0
COc1ccc(-c2ccc3c(c2)S(=O)(=O)c2cccc(C(=O)N4CCN(C5CCCCC5)CC4)c2C3=O)cc1OC	.	.	.	31	i	.
CCNC(=S)NCc1ccc(Cl)cc1	i	-2	-3	7	-9.6*	2
CN(C)CCCNc1cc(-c2ccccc2)nc2cc(-c3cccc(F)c3)nn12	i	-1	40*	35	i	5
COc1ccc(/C=C2\CN(Cc3ccccc3)C/C(=C\c3ccc(OC)cc3OC)C2=O)c(OC)c1	i	16*	-14	7	i	4
Cc1ccc(-c2nc(CS(=O)(=O)CC(=O)NCCCN(Cc3ccccc3)C(C)C)c(C)o2)cc1	i	-6	37*	25	i	-2
Cc1ccc(C2=NN(C(=O)c3cccs3)C(c3ccccc3O)C2)cc1 (stereo unspecified)	i	2	0	12	i	2
Cc1ccc(S(=O)(=O)N2[C@@H](c3ccc(Cl)cc3)C(C(=O)O)=CC[C@H]2c2cccc(Cl)c2)cc1	100*	7	.	1	i	3
Cc1ccc(S(=O)(=O)CCC(=O)Nc2nc(-c3cccnc3)cs2)cc1	i	-1	-18	2	i	1
O=C(Nc1nc(=S)ss1)c1ccc(Cl)cc1Cl	100*	-1	7	-19	i	4
CCCCC(CC)C(=O)Nc1ncc([N+](=O)[O-])s1 (stereo unspecified)	100*	-3	1	10	i	0
CC(C)CCNC(=O)CCCOc1ccccc1	i	4	-4	2	-4.6*	0
Cc1ccc(COCC(CC(C)C)N2CCN(C(=O)c3cccc(C(F)(F)F)c3)CCC2=O)cc1 (stereo unspecified)	i	4	-46	15	-17*	3
COc1ccc(OC)c(C(c2nnnn2CCc2ccccc2)N2CCN(c3ccccc3)CC2)c1 (stereo unspecified)	i	3	-28	10	-8.5*	-4
Cc1ccc(NC(=O)CN(C)C(=O)COC(=O)CNS(=O)(=O)c2ccc(Br)cc2Cl)cc1	i	-2	-34	-1	-8.1*	2
Cc1ccc2nc(-c3ccccc3O)c(Nc3ccc4c(c3)OCCO4)n2c1	i	-2	4	6	i	1
Cc1cc(N2CCN(C)CC2)nc2ccc(NC(=S)NCCN3CCc4ccccc4C3)cc12	i	0	38*	43	i	1
C[C@@H](C(=O)NCCc1ccccc1F)N1C(=O)N2CCc3c([nH]c4ccccc34)[C@@]2(C)C1=O	25*	-7	-35	6	i	2
CCOC(=O)N1CCc2cc(OC)c(OC)c3c2c1cc1cc(OC)c(OC)cc13	.	.	.	.	i	.
O=c1oc2c(O)c(O)cc3c(=O)oc4c(O)c(O)cc1c4c23	i	27*	5	54*	i	0
CCOc1cc(CNCc2ccccc2)ccc1OCc1ccc(Cl)cc1	100*	3	46*	19	i	3
Cc1ccc(-c2nnc(N3CCC(C)CC3)c3ccccc23)cc1C	100*	10	-6	-2	i	0
Brc1ccc(CSc2ccc3nnc(-c4cccnc4)n3n2)cc1	i	8	-25	20	i	0
COc1cc(/C=C/c2cc(OC(C)=O)c3ccccc3n2)c(OC(C)=O)c([N+](=O)[O-])c1	i	3	-3	0	i	0
SMILES	ANO1 block	PP1 inh	DNA FID counter	PREPL inh	TMEM16A act	PP5 primary
COc1ccc(OCC(=O)Nc2ccc(N3CCN(C(=O)c4ccccc4C)CC3)cc2)cc1	i	0	-33	33	i	2
CC1(C)Cc2cccc(OCC(=O)N3CCN(c4ccccc4F)CC3)c2O1	i	-4	.	25	i	1
CCN(CC)CCC(c1ccc(OC)cc1)c1c(O)cc(OC)cc1OC (stereo unspecified)	i	4	.	4	i	3
CCOC(=O)c1sc2nc3c(SCC(=O)O)cc(C(=O)c4ccccc4O)cn3c(=O)c2c1C	i	13	-2	2	i	1
CC1CCN(C(=O)CSc2nnc(CNC(=O)c3ccco3)o2)CC1	i	-4	-3	-8	-15*	3
O=C(NC1CCSc2ccccc21)c1cc([N+](=O)[O-])ccc1N1CCOCC1 (stereo unspecified)	i	-2	.	20	i	0
O=C(COc1cccc2ccccc12)NCc1cccnc1	i	-2	-11	4	i	0
Cc1oc(-c2ccc(Cl)cc2)nc1CN1CCCC(C(=O)NCCCN2CCOCC2)C1 (stereo unspecified)	i	-2	45*	24	i	3
CCC(C)N(C)Cc1cccc(C2(O)CCN(S(=O)(=O)c3ccc(F)c(C)c3)CC2)c1 (stereo unspecified)	i	-2	38*	3	i	1
N#C/C(N=Nc1ccccc1O)=N\Nc1ccccc1O	100*	2	.	18	i	1
C=CCc1ccc(OCC(O)CO)c(OC)c1 (stereo unspecified)	i	-3	-3	1	i	0
COc1ccc2nc(C)cc(N/N=C/c3ccccc3)c2c1	.	3	.	19	i	2
Cn1nnnc1SCCNC(=O)C1CCC(=O)N(Cc2ccc(Cl)cc2)C1 (stereo unspecified)	i	-2	-13	8	i	-2
COC(=O)c1ccc(COc2cccc3c2CCN(Cc2ccccc2)C3=O)o1	i	0	-28	29	i	4
COC(=O)c1ccc2c(c1)C(C)(C)C(/C=C/c1ccc(O)cc1)=[N+]2C	i	17*	-14	-281	i	7
O=C(Nc1ccc(Cl)c(S(=O)(=O)N2CCOCC2)c1)c1ccc(OCC2CCCO2)cc1 (stereo unspecified)	100*	2	-19	11	i	3
Cc1cc(OCc2cc(C(=O)N3CCCCCC3)no2)cc(C)c1Cl	i	4	-37	19	i	3
Cc1cccc(C)c1N(CC(=O)NCc1ccco1)C(=O)CNS(=O)(=O)c1ccc(F)cc1	i	0	-36	1	i	3
CCNC(=S)Nc1ccc(Cl)cc1	i	-1	0	-2	i	0
Cc1ccc(S(=O)(=O)N2CCC(=O)N(C(COCc3ccc(C(F)(F)F)cc3)Cc3ccccc3)CC2)cc1 (stereo unspecified)	i	15	-6	28	-34*	6
CC(=O)c1ccc2c(c1)CC1(C2)Cc2cc3c(cc2C1)C(=O)CC3 (stereo unspecified)	.	.	.	.	i	.
CCC(=O)N1C(C(=O)N2CCCC2)CSC1c1ccc(OC)cc1 (stereo unspecified)	i	-3	-17	11	i	3
O=C(O)/C=C/C(=O)Nc1ccc2nccnc2c1	25*	3	-1	11	i	3
O=C(Cn1cnc([N+](=O)[O-])c1)c1ccc(Cl)cc1	i	5	.	11	i	2
